Bioassay records deposited in PubChem by several laboratories.
PHOSPHO1 block: inhibitors of human PHOSPHO1 phosphatase; Q8TCT1; recombinant PHOSPHO1, absorbance phosphatase assay; inhibition, % at 13.3 µM; 1.1% of 290,000 active; AID 1565; in the data active = inhibition above about 60%
Target sequence (Q8TCT1 whole entry, looked up): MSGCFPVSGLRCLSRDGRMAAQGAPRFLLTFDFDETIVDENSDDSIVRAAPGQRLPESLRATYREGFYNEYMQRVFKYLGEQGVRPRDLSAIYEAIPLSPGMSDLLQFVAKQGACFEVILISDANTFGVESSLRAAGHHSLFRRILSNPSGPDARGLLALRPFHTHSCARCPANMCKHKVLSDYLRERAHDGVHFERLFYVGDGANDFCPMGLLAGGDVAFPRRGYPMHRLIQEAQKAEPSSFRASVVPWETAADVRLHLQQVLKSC
rCAG RNA binder: r(CAG) repeat RNA binding | TO-PRO-1 dye displacement fluorescence | inhibition, % at 3 µM | 1.3% of 370,000 active | AID 651821;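 active = inhibition above the plate cutoff, the mean of all test compounds on that plate plus 3 SD, cut at about 35% in these data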;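 note: 0% = DMSO alone and 100% = 100 µM mitoxantrone as full dye displacement; higher means more dye released from RNA so lower well fluorescence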
ALR H2O2 inh: human ALR oxidase inhibition via reduced H2O2; purified ALR, DTT oxidation, H2O2 HRP-luminol luminescence; AID 485317; inhibition, % (test concentration not listed); P55789; 3.8% of 290,000 active;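 active = mean replicate inhibition above about 79%, with every replicate also reaching it, limit read from the data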
APOBEC3A inh: human APOBEC3A DNA deaminase inhibition; recombinant A3A, FAM/TAMRA ssDNA deamination fluorescence; inhibition, % at 20 µM; 0.41% of 330,000 active; AID 493011;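 active = at least 40% inhibition at 20 µM here, with at most 30% in a related deaminase screen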;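 note: plate controls were A3A with DMSO for no effect and wells lacking A3A enzyme for full effect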
Target sequence (P31941 whole entry, looked up): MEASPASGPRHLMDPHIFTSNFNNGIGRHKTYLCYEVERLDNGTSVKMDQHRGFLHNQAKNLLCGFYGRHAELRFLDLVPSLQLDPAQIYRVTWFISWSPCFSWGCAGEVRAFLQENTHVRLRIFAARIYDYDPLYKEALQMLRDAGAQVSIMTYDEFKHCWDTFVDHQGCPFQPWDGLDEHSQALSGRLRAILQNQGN
aDG glyco up: alpha-DG glycosylation activation | Pro5-aDG cells, alpha-DG glycosylation AlphaScreen (IIH6); 0% Pro5, 100% B10-LARGE cell signal | 0.22% of 360,000 active | activation, % at 10 µM | AID 624168;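 active = activation of at least 8% versus controls, or a plate z-score of at least 8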;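 note: Pro5 are CHO cells carrying HIG-tagged alpha-DG that lacks glycosylation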
APOBEC3G inh: blocks human APOBEC3G single-stranded DNA deamination; Q9HC16; recombinant A3G, ssDNA deamination FAM/TAMRA fluorescence; inhibition, % at 20 µM; 0.28% of 330,000 active; AID 493012;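 active = inhibition of at least 40% at 20 µM, with no more than 30% in the related APOBEC3A deaminase screen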;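 note: plate controls were DMSO wells with A3G for no effect and wells lacking A3G enzyme for full effect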
Active calls of the source: *; . = no result given. Shown are actives, neighbours in structure and some others; about 5.4% of the full set was active somewhere.

SMILES | PHOSPHO1 block | rCAG RNA binder | ALR H2O2 inh | APOBEC3A inh | aDG glyco up | APOBEC3G inh
O=C(CCCn1c(=S)[nH]c2cc3c(cc2c1=O)OCO3)N1CCN(c2ccccc2)CC1 | 69* | 0 | 8 | -4 | 0 | -9
CCn1c(SCc2nc3ccccc3s2)nnc1-c1ccccc1 | 38 | -4 | 94* | 4 | 0 | -3
O=C(Cc1c(F)cccc1Cl)Nc1cccc(S(=O)(=O)NC2=NCCCCC2)c1 | . | 0 | . | 3 | 0 | 5
O=C(O)COc1ccc(Br)cc1C(c1c(C(=O)O)[nH]c2ccccc12)c1c(C(=O)O)[nH]c2ccccc12 | 8 | . | 34 | 0 | 0 | 0
CCN(Cc1ccccc1)C(c1cc2cc(C)ccc2[nH]c1=O)c1nnnn1CCOC (configuration not stated) | 74* | -2 | -8 | 0 | 0 | -3
COC(=O)c1cccc(Cn2c(Cl)c(/C=N/Nc3ccccc3C)sc2=O)c1 | -11 | 13 | 1 | . | -1 | .
COc1ccc(Nc2ccccc2NC(=O)c2ccccc2Br)cc1 | 4 | 1 | 82* | 0 | 0 | 15
CS(=O)(=O)c1ccccc1C(=O)Nc1ccccc1Cc1ccccc1 | 24 | -1 | -1 | -2 | 0 | 4
CC1(c2ccccc2)NC(=O)N(CC(=O)Nc2ccc(S(=O)(=O)Nc3ncccn3)cc2)C1=O (configuration not stated) | . | 10 | 98* | -1 | 0 | -5
O=C(CCCCCNC(=O)N1CCn2c1nc1ccccc12)N[C@@H](C(=O)O)c1ccccc1 | 23 | 9 | -3 | 13 | 0 | 5
C[C@@H]1ON(C)[C@H]2C[C@H]3c4[nH]c5c(-c6ccccc6)cccc5c4CCN3C[C@@H]12 | . | 7 | . | . | . | .
CCN(CC)c1ccc(NC(=O)c2ccccc2Br)cc1S(=O)(=O)Nc1ccccc1OC | -7 | 13 | . | 6 | 1 | 34
O=C(CNC(=O)c1cccs1)c1ccc([N+](=O)[O-])cc1 | 67* | 4 | 2 | 0 | 0 | -2
O=C1CC(c2ccco2)Sc2nc3ccccc3n21 (configuration not stated) | 106* | 11 | 55 | 1 | 0 | -5
O=C(N[C@H](C(=O)N1CCC[C@H]1C(=O)NCc1ccccc1)C1CCCCC1)c1ccccc1 | . | 0 | . | . | . | .
NC(=O)c1ccsc1NC(=O)COC(=O)COc1ccccc1[N+](=O)[O-] | . | 5 | -1 | 2 | 0 | -4
Cc1ccc(-c2nnc(SCC(=O)CC(=O)Nc3ccccc3)n2C)cc1 | -8 | 16 | . | -7 | 0 | -7
COc1ccc(Nc2ccccc2N)cc1 | -7 | 6 | 98* | -4 | 1 | 2
CC1=C(C(=O)N2CCOCC2)CC(CC(=O)NCc2cccs2)C(=O)N1Cc1ccccc1 (configuration not stated) | . | 1 | . | . | 0 | .
CCCC1CCC(c2ccc(/C(N)=N/O)cc2)CC1 (configuration not stated) | 28 | -4 | 94* | 7 | 0 | -11
O=C(C1CCN(c2ncnc3c2sc2cccc(F)c23)CC1)N1CCCCC1 | . | 4 | . | . | . | .
COC(=O)C1=C(C)N(Cc2ccccc2C(F)(F)F)C(=NCc2ccccc2C(F)(F)F)NC1c1cccc(F)c1 (configuration not stated) | . | 2 | . | . | . | .
Cc1cc2ncc(S(=O)(=O)C(C)(C)C)c(N)n2n1 | 24 | 1 | . | 1 | 0 | 1
Oc1ccccc1Cc1c(O)ccc2ccccc12 | . | 11 | 91* | 2 | 0 | 4
COc1ccc2c(C)c(CC(=O)N3CCN(C(=O)C4COc5ccccc5O4)CC3)c(=O)oc2c1 (configuration not stated) | 64* | -1 | -3 | 0 | 0 | -2
SMILES | PHOSPHO1 block | rCAG RNA binder | ALR H2O2 inh | APOBEC3A inh | aDG glyco up | APOBEC3G inh
O=C(NC(Cc1ccccc1)C(=O)O)/C(=C/c1cccc([N+](=O)[O-])c1)NC(=O)c1ccco1 (configuration not stated) | 24 | 8 | 22 | -1 | 0 | -13
CC(C)OC(=O)CSc1nc(Cc2ccccc2)nc2ccccc12 | 23 | -7 | 86* | -4 | 0 | -5
COc1ccc(N2CCN(C(c3cccs3)C(C)NS(C)(=O)=O)CC2)cc1 (configuration not stated) | -1 | -6 | 99* | -4 | 0 | 2
Cc1ccc(S(C)(=O)=O)cc1C(=O)Nc1ccc(S(=O)(=O)Nc2nccs2)cc1 | . | 20 | 97* | 0 | 0 | -6
C/C(=N\NC(=O)CCCNc1ccc(C)cc1)c1ccccn1 | -6 | -1 | 98* | 0 | 0 | -1
C=CCNC(=O)c1onc(CSc2ccc(F)cc2)c1C(=O)O | -6 | 6 | -2 | 1 | 0 | 10
O=C(NCC(c1ccco1)N1CCc2ccccc21)c1ccccc1 (configuration not stated) | . | 0 | 96* | -2 | 0 | -7
Cc1nn(-c2ccccc2)c2[nH]c(=O)c(CNCc3ccc4c(c3)OCO4)cc12 | 2 | 5 | 7 | -1 | 0 | -3
